Source: the supplement of paper PMC6555819

These sequences were tested on PPARg:RXRa DBDmut IVT, anti-RXR (DBD mutation: RXRa K156A/R161A, NR concentration 270 nM, RXRa partner concentration 90 nM) (assay: PBM binding z-score (relative to random genomic background probes); higher = stronger binding; sequences stand for … in GC…GCGATTGACAGCGTAGAATGAAGG).
Procedure, shortened: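 Custom Agilent 4×180K protein-binding microarrays carried double-stranded probes. Their 34-nt variable regions held direct-repeat seeds, single-nucleotide variants, half-site ablations and random human genomic background sequences. Arrays were incubated 1 h with ligand-free nuclear receptor dimers in PBS pH 7.4, 2% milk, 0.02% Triton X-100, 1 mM DTT, 0.2 mg/mL BSA and 0.4 mg/ml salmon testes DNA. Antibodies against each partner (one per run) detected binding, and scanned fluorescence was regression-normalized. Binding z-scores use random background probes as reference.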

| Sequence | PBM binding z-score |
| --- | --- |
| AGAATCAGGTTATTAAGATCAGGGAATTGCGGTC | 2.96 |
| TCGAGTAGGTTAGGGGTATTCAGAATGGCGTCGA | 2.5 |
| CCTACTGGGCCCTTCAGAGGTCATTGATCATATG | 0.668 |
| GAGACTGGGGCAAAGCAGGTTACCATAAGGTTGG | 5.26 |
| CCCACTGGGCCACGAAAGGTCATTGATTCAGTGA | 4.55 |
| CCAGACAGGTGAGAAGGTCACTCAGCCTCGATTA | 1.76 |
| ATCGAAAGCTCGTGAGGTGAGTATACAGAAAGGC | -0.799 |
| TCTAGTTGGTCAAAGGTCACACATTCGAAATGCG | 3.49 |
| TAGCGTAGGTCAGATCGGGCCAGTATACGCTATA | -0.503 |
| TCTGGTAGATCAAAGGTTAAGAAAGCCGAAGCCT | 1.47 |
| CGTCCAAGGTCAAGGTCAGTCAAAGAGACTCGAA | 4.13 |
| TCATATAGGTAAAGGTGAAAGTCGAACGATATGA | 3.76 |
| ACAGACAGGTGAGTGAAGGCAACTCAGCTGGACG | 0.534 |
| AGAATGAGGTTATTAAGCTCAGGGAATTGCGGTC | 2.58 |
| CGTCCAAGGTAAGCAGGTCAGTGAAAGCGACGTG | 1.7 |
| ACTAGTTTGTCAGCTGAGGTCACACACAATTCGG | 1.11 |
| TCTTGTAGATCAGCAGGTTCAGAAAGCTGGCCAA | 1.4 |
| ACAGACAGGTGAGTGAAGGAAACTCAGCTGGACG | 0.214 |
| TCTTGTAGATCAAAAGAGGTTAAGAAAGTGCGCT | 1.47 |
| TTACCGAGGTGAAGGTCGTTGATCCCTCTGTAGA | 1.78 |
| CCGAGTAGGTTATGAGGCATTCAGGCAACGGTGA | 2.79 |
| CGAACTAGGTCATGCAGGACAGTGAATACATTGA | 8.05 |
